Reference: PubChem BioAssay AID1508609 (The Scripps Research Institute Molecular Screening Center, 2020)
Out of some 6,700 compounds screened, fewer than 10 were called active.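 Rule for the calls: active = mean percent activation across replicates above the confirmation screen cutoff of 4.91%; inactive = the rest.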 Only a sample is shown.

target: G-protein coupled receptor 151 (Homo sapiens) (UniProt Q8TDV0); assay: GPR151 activators, triplicate retest, confirmation, cell-based, PathHunter beta-arrestin, luminescence (AID 1508609); conditions: GPR151 PathHunter beta-arrestin cells, 90 min, at 11.2 µM, stronger effect = higher value, % of EA-reagent control over plate median
Sequence (Q8TDV0 whole entry, looked up): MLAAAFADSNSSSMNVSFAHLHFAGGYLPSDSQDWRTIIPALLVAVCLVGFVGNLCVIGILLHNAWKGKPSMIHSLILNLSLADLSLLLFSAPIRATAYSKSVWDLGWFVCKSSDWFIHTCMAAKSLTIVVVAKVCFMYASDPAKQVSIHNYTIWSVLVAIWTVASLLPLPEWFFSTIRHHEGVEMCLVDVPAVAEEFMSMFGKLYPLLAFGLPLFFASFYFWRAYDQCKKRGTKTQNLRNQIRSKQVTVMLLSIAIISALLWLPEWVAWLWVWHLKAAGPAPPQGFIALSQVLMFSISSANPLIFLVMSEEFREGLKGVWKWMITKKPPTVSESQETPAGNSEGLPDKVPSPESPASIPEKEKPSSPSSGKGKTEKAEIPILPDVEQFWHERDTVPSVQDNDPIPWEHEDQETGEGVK

activation, inactive:
Cc1nnc(SCC(=O)NCc2ccccc2)s1 -1.41%
CCN(CC)c1nc(Nc2cc(OC)c(OC)c(OC)c2)nc(N2CCOCC2)n1 -0.81%
COc1ccc2c(c1)C=C(CN1CCN(CC3CCCCC3)C(CCO)C1)CO2 (stereo unspecified) 0.99%
COc1ccc(OC)c(NC(=O)CN(c2cccc(C)c2C)S(C)(=O)=O)c1 -1.37%
CCc1cc2c(=O)c(-c3ccc4c(c3)OCCCO4)coc2cc1OC(=O)N1CCOCC1 -0.64%
COc1cc(Nc2cc(N3CCN(c4ccc(F)cc4)CC3)c3noc4c3c2C(=O)c2ccccc2-4)cc(OC)c1OC -0.64%
O=CN1CCN(CCC(=O)Nc2ccccc2)CC1 1.05%
CC1(C(=O)Nc2cccc(C(F)(F)F)c2)CC2c3ccccc3C1c1ccccc12 (stereo unspecified) 0.28%
C=CCN(c1ccc(C(=O)Nc2ccc(OCc3ccccc3)cc2)cc1)S(C)(=O)=O -0.47%
O=C(COc1ccc(S(=O)(=O)NCCc2ccccc2)cc1)NC1CC1 -1.2%
COc1cc(NC(=O)C2CC(c3ccccc3O)=NO2)c(OC)cc1Cl (stereo unspecified) 0.24%
CCCCCC(=O)N/N=C(/C)c1ccc(O)cc1O 0.98%
CCOC(=O)c1sc(NC(=O)CSc2ncccn2)c(C#N)c1C -0.62%
O=C(Cn1nnc2ccccc21)N/N=C/c1c(O)ccc2ccccc12 0.12%
CC(C)CCSc1nc2c(c(=O)n1Cc1ccco1)C1(CCCCC1)Cc1ccccc1-2 0.06%
CN1CCN(c2ccc(-c3nc4ccc(C(=O)NCc5nc6ccccc6[nH]5)cc4s3)cc2)CC1 -0.31%
COc1cccc(C(=O)Nc2sc3c(c2C(N)=O)CCCCCC3)c1 0.1%
COc1ccc(N2C(=O)C3CCCN3C2c2cccc(OC)c2)cc1 (stereo unspecified) -1.45%
CCOc1ccc(/C=C2N=C(/C=C/c3cccc(Cl)c3Cl)OC\2=O)cc1 -0.04%
CCN(CC)S(=O)(=O)c1ccc(N2CCCC2)c(NC(=O)c2ccc([N+](=O)[O-])o2)c1 0.12%
COCCN1C(=O)CC(CC(=O)NCc2nc3ccccc3[nH]2)(c2ccccc2C)C1=O (stereo unspecified) 0.82%
CCc1nn(CCCN2CCN(c3cccc(Cl)c3)CC2)c(=O)n1CCOc1ccccc1 0.13%
CCOC(=O)c1sc2nc(SCC(=O)N(C)Cc3ccccc3)n(Cc3ccc4c(c3)OCO4)c(=O)c2c1C -1.12%
COc1ccccc1C(=O)N/C(=C\c1ccc2c(c1)OCO2)C(N)=O -0.62%
O=C(N/N=C/c1cccc(Cl)c1Cl)c1cccs1 -1.68%
Cc1ccc(NCC(=O)N/N=C\c2ccc(I)o2)cc1 -0.49%
CC1CCN(CC(=O)Nc2ccccc2Cl)CC1 0.1%
CCCOc1ccc([N+](=O)[O-])cc1C=C1C(=O)NC(=O)NC1=O -0.34%
COc1ccc(OC)c(NC(=O)CSc2nnc3[nH]c(=O)c(C)c(C)n23)c1 -0.4%
COc1ccc(C(=O)Cc2cc3ccccc3oc2=O)c(OC)c1 -0.78%
CCc1ccc(-c2ccc(C3CCC(CC)CC3)cc2)nc1 (stereo unspecified) -0.84%
CCc1ccc(S(=O)(=O)NCCOc2cc(N3CCOCC3)ncn2)cc1 0.53%
CCOC(=O)C1=C(CC)OC(N)=C(C#N)C1c1ccc(C(F)(F)F)cc1 (stereo unspecified) -0.53%
CCC[C@@H]1NC(=O)[C@@H]2C[C@H](NCc3nc(-c4ccc(F)cc4)cs3)CN2C1=O 0.46%
CC(C)CC(C(=O)Nc1cccc([N+](=O)[O-])c1)N1C(=O)c2ccccc2C1=O (stereo unspecified) 0.6%
COc1ccc(C(=O)COC(=O)C(Cc2ccccc2)NC(=O)c2ccco2)cc1 (stereo unspecified) 0.8%
CCC1(c2ccc(Cl)cc2Cl)NC(=S)N(c2ccc(C)c(C)c2)N1 (stereo unspecified) 0.75%
CCC(C(=O)N1CCCCC1)n1c(C)c2cnn(-c3ccccc3)c(=O)c2c1C (stereo unspecified) -0.56%
Cc1ccc2cc(C#N)c(SCCO)nc2c1 0.26%
COc1ccc(/C=C(\C#N)C(=O)Nc2cccc(S(=O)(=O)N3CCCCC3)c2)cc1 -1.24%
Cc1ccc(Nc2nc(-c3ccccn3)cs2)cc1C -1%
CC(C)(C)NC(=O)Cc1coc2ccc3ccccc3c12 0.92%
COc1ccc(/C=C(\C#N)C(=O)Nc2ccc(F)cc2)c(OC)c1 0.7%
Cc1ccc(-n2cc(-c3ccccc3)c3c(N4CC(C)OC(C)C4)ncnc32)cc1 (stereo unspecified) 0.03%
COc1cc(/C=N/N=C2/NC(=O)CS2)ccc1OC(=O)c1ccccc1C -0.88%
O=C(CN1C(=O)S/C(=C\c2ccc(Cl)s2)C1=O)Nc1ccccc1F -1.03%
CO[C@@H]1COC(=O)[C@@H](C)COC(=O)[C@H](C)NC(=O)C/C=C/[C@H]1C 0.63%
Cn1c2ccccc2c2nnc(SCC(=O)Nc3ccc(NC(=O)C4CC4)cc3)nc21 0.69%
Cc1nn(C)c(C)c1-c1nc2ncnc(NCCO)c2[nH]1 -0.32%
CCc1nnc2n1N(C(C)=O)C(c1ccc3c(c1)CCCC3)=C(C(C)=O)S2 0.79%
CC(C)(C)OC(=O)N1CCC[C@H](Cn2cc(C(=O)O)nn2)C1 0.63%
Cc1nc2cc(C(=O)NCc3ccc4c(c3)OCO4)ccc2n1-c1ccc(OCc2ccccc2)cc1 -1.41%
CCCCNC(=O)C1(c2ccc(OC)cc2)CCOCC1 -0.13%
CCC(=O)N(CCC(Cc1ccccc1)c1ccc2c(c1)OCO2)Cc1ccc(OC(C)C)cc1 (stereo unspecified) 1.24%
CC(C)c1ccc(Nc2nccn3c(-c4cccc(CO)c4)cnc23)cc1 1.58%
Cc1ccc(S(=O)(=O)NCc2nc3nc(C)cc(C)n3n2)cc1 -1.42%
Nc1cc(=O)nc(SCC(=O)Nc2nccs2)n1-c1ccc(F)cc1 1.67%
c1ccc(NCc2cccc3ccccc23)nc1 -0.81%
COc1ccccc1C1C(C(N)=O)=C(C)Nc2nc(CCCO)nn21 (stereo unspecified) -0.72%
CC1CCN(C(=O)C(NS(=O)(=O)c2ccc3c(c2)oc(=O)n3C)C(C)C)CC1 (stereo unspecified) 0.12%
Cc1cc(=O)[nH]c(SCC(=O)Nc2cccc3ccccc23)n1 -0.05%
COc1cccc(C2SCC(=O)N2c2cccc(C)c2)c1OC (stereo unspecified) 0.31%
CC(C)(C)C1CCC(=NNC(=O)C(=O)NCCc2ccccc2)CC1 (stereo unspecified) 1.36%
C#CCOc1ccc(Br)cc1/C=C1\NC(=S)N(C)C1=O -0.05%
Cc1ccc(NC(=O)CCn2c(=O)oc3ccccc32)cc1Cl 0.81%
C(=N\N1CCN(c2ccccn2)CC1)/C1=C(N2CCOCC2)C(=C/c2ccccc2)/CC1 0.86%
CC(C)(C)C1(O)CCN2C[C@H]3c4ccccc4CCc4cccc(c43)[C@@H]2C1 (stereo partly specified) -0.56%
CCOCCCNC(=O)NC1CCN(c2nc3ccccc3s2)CC1 0.63%
CCOC(=O)Cc1coc(NC(=O)c2ccc(Cl)cc2)n1 1.26%
CC(C)C(=O)NNS(=O)(=O)c1ccc([N+](=O)[O-])cc1 -0.02%
N#Cc1ccc(N2CCN(CCCNC(=O)Nc3ccccc3)CC2)cc1 -0.19%
O=C1Cc2cc(S(=O)(=O)Nc3cccc(Cl)c3)cc3c2N1CCC3 0.12%
COc1cccc(NC(=O)CN(C)S(=O)(=O)c2ccc3c(c2)SCC(=O)N3)c1 -0.01%
CCNc1nc(NC(C)C)nc(OCCOC(C)=O)n1 -0.68%
OCc1ccccc1CNc1ccc(F)cc1 0.05%
COCCNCCOc1ccc(C(C)(C)C)cc1 -1.21%
CCN(CC)C1CCN(C(=O)c2cc(COc3ccc4ncccc4c3)on2)C1 (stereo unspecified) -1.18%
COc1ccc(-c2cc(N)n(S(=O)(=O)c3ccccc3)n2)c(OC)c1 -0.31%
COc1cc2nc(-c3ccc4c(c3)C(=O)N(CCC(C)C)C4=O)oc(=O)c2cc1OC 0.42%
COc1ccc(Nc2nc(-c3ccc(F)cc3)cs2)c(OC)c1 -0.04%
CCCN1C(=O)c2ccc(C(=O)Nc3ccc(C(C)=O)cc3)cc2C1=O 0.09%
CC(C(=O)NCCN1CCOCC1)n1c2ccccc2c2cn[nH]c(=O)c21 (stereo unspecified) -0.57%
c1ccc2sc(-c3cnc4ccc(NC5CCOCC5)nn34)cc2c1 -1.36%
O=C(COc1ccc(Br)cc1CO)NCC(F)(F)F 0.36%
CCOc1ccc(NC(=O)N2CCN(CC)CC2)cc1 0.34%
CCc1ccc(N2N=C(C)/C(=C\c3ccc(-c4ccc5c(c4)C(=O)NC5=O)o3)C2=O)cc1 -0.14%
O=S(=O)(NCc1csc(-c2cccnc2)n1)c1ccc2ccccc2c1 0.68%
CCN1/C(=C/c2ccc3cc(C)ccc3[n+]2CC)Sc2ccc(-c3ccccc3)cc21 -0.55%
Cc1ccc(NC(=O)Cn2cc(-c3ccccc3)c(N3CCOCC3)n2)c(C)c1 -0.77%
CC1CCCCN1C(=O)c1cc2c(=O)n(C)c3ccccc3c2s1 (stereo unspecified) 0.54%
COc1cccc(/C=C2/C(=O)NC(=O)N(c3ccccc3F)C2=O)c1 0.99%
